The record followed here is PubChem BioAssay.

Activity calls are given as the source filed them.

One test deals with wheat germ agglutinin (Triticum aestivum), Alexa647-labelled. Briefly: Alexa647-WGA lectin binding to printed small molecules – biochemical, small-molecule microarray, 635/667 nm fluorescence, artefact control for SMM control-protein annotation, profiling panel (AID 1140).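 Further: score merges 667 nm feature emission with signal to noise over triplicate slides.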 The conditions noted are these: WGA-A647 binding, 635 nm fluorescence, higher = more signal.
As for `Cc1ccc(S[C@]2(C(=O)NCCCN(C)C)CC(=O)N(Cc3ccccc3)[C@@H]2c2ccc(CO)cc2I)cc1`, the composite z-score is 0.876.

`COc1ccc([C@H]2C[C@H]3C(Br)=C[C@]2(OC)C(=O)[C@]32CO2)cc1` displayed a composite z-score of -0.06. Take `COC(=O)[C@H]1[C@@H]2COc3ccccc3[C@H]2N[C@H]1C(=O)OC`: the composite z-score was 0.274. As for `C=CC[C@]1(C(N)=O)N=C(c2ccc(OCCCO)cc2)O[C@H]1c1ccccc1CN=[N+]=[N-]`, the composite z-score stood at 1.43. In turn, `CC(C)[Si](OCC[C@H]1O[C@]2(C(=O)N(Cc3ccccc3)c3ccccc32)[C@@H](C)[C@@H]1[Si](C)(C)O)(C(C)C)C(C)C` registered a composite z-score of 0.128. Consider `CC(C)[Si](OCCCNS(=O)(=O)c1ccc(Br)cc1)(C(C)C)C(C)C`, for which the composite z-score worked out at 0.622. The same measure, in the same setting: the value for `C=CCOC(=O)[C@@H]1[C@H]2C(=O)O[C@H](c3ccccc3)[C@H](c3ccccc3)N2[C@H](c2ccc(OCCOC(=O)[C@H]3C[C@H]4C(=O)N[C@@H](CCCCNC(C)=O)C(=O)N4[C@H]3c3ccc(O)cc3)cc2)[C@@]12C(=O)Nc1ccc(I)cc12` was 0.115. For `C[C@]1(C(=O)NCCN2CCOCC2)c2ccccc2C(=O)N(Cc2ccccc2)[C@H]1c1ccc(CO)cc1`, the composite z-score was -0.208. As to `C=CCN(C(=O)C1N(c2ccc(CCO)cc2)C(=O)C2C(C(=O)O)C3C=CC21O3)C(C)(C)C` (configuration not stated), the composite z-score was -2.09. As for `CCOC(=O)C[C@H]1[C@H](OC(=O)Cc2ccc3c(c2)OCO3)[C@@H](NC(=O)c2ccc3ccccc3c2)c2cc(OCCCO)ccc2N1C(=O)Cc1ccc(OC)cc1`, the composite z-score was determined as 0.353. Compound `COc1ccc([Si](C)(C)[C@H]2[C@H](CCO)O[C@@]3(C(=O)N(Cc4ccc(N5CCCCC5=O)cc4)c4ccccc43)[C@@H]2C)cc1` returned a composite z-score of 1.14. Same read-out and setting: the value for `COc1cc(CO)cc(I)c1O[C@H]1C=C(C(=O)NCCO)C[C@@H](N(CC2CCCCC2)C(=O)c2cc3ccccc3oc2=O)[C@@H]1O` was 0.516; that for `COC(=O)C1=CC(c2ccc(CO)cc2)=CC(C2CC2)N(Cc2sc3ccccc3c2Cl)C=C1C(=O)OC` (configuration not stated) was 1.49; that for `CSCC[C@@H]1NC(=O)CC=C[C@@H](C)COC(=O)[C@H](CCSC)NC(=O)CC=C[C@@H](C)COC1=O` was -0.725. On to `COC(=O)[C@@]1(Cc2ccc(OC)cc2)[C@H]2c3cc(C(=O)N(C)C)n(CCc4ccc(OC)c(Br)c4)c3C[C@H]2CN1C(=O)c1ccccc1`, for which the composite z-score was 1.37. The compound `COCC(=C=CC[C@H](O)c1ccc(OCCO)cc1)C[C@H](O)c1ccccn1` displayed a composite z-score of -0.32. `O=C(NCc1ccccc1)[C@@]1(Cc2ccccc2)COC(c2ccc(OCCCO)cc2)=N1` had a composite z-score of 0.449. Compound `CO[C@@H]1COC(=O)[C@H](C)NC(=O)CC=C[C@@H](C)[C@H](OC)COC(=O)[C@H](C)NC(=O)CC=C[C@H]1C` returned a composite z-score of 0.222. `CCCC=C(CCC)[C@@H](NS(=O)(=O)c1ccc(C(F)(F)F)cc1)c1ccc(-c2ccccc2)cc1` came in with a composite z-score of 1.2.

The compound `CC(C)(C)OC(=O)CC[C@]1(C(=O)N2CCCCC2)N=C(c2ccc(OCCCO)cc2)O[C@H]1c1ccccc1` came in with a composite z-score of 1.27. Compound `CC(=O)NCCCC[C@@H]1NC(=O)[C@@H]2C[C@H](C(=O)NCCCCCNC(=O)CS)[C@H](c3ccc(O)cc3)N2C1=O` returned a composite z-score of -0.802. The same measure, in the same setting: the value for `C=CCC(OC(C)=O)[C@@H]1[C@@H](N(Cc2ccc(-c3cccc(C(F)(F)F)c3)o2)C(=O)Cc2ccc(F)cc2)c2cc(OCCCO)ccc2N1C(=O)c1ccc(-c2ccccc2)cc1` (some centres not stated) was 0.294; that for `CO[C@]12C=C(Br)[C@@H](C[C@@H]1c1ccccc1)[C@@]1(CO1)C2=O` was -0.297; that for `COCCOC(=O)N1C(=O)[C@@]2(c3cc(C#CCC(C(=O)OC)C(=O)OC)ccc31)[C@H](c1ccccc1OCCO)N1[C@H](c3ccccc3)[C@H](c3ccccc3)OC(=O)[C@H]1[C@@H]2C(=O)N1CCCCCCC1` was 0.529.

Take `CCOC(=O)C1=CC[C@@H](c2ccccc2)N(S(=O)(=O)c2ccc(C)cc2)[C@H]1C`: the composite z-score was 0.457.

For the compound `O=C1c2ccccc2[C@](Cc2ccccc2I)(C(=O)NCC(F)(F)F)[C@H](c2ccc(CO)cc2)N1Cc1ccccc1C(F)(F)F`, the composite z-score worked out at 0.479.

For another test, the target named is Luciferin 4-monooxygenase (Photinus pyralis) (UniProt P08659). Briefly: inhibition of purified Photinus pyralis luciferase – biochemical, luminescence, purified enzyme, 2006 set, primary screen (AID 1141).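 Further: cell-free assay with purified firefly luciferase at 100 ng per well in PBS; test concentration not given here.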 Particulars: purified firefly luciferase, SteadyGlo luminescence, 30 min; higher = more signal, called active from +8 up or from −8 down.
Sequence of Luciferin 4-monooxygenase (Photinus pyralis) (P08659 whole entry, looked up): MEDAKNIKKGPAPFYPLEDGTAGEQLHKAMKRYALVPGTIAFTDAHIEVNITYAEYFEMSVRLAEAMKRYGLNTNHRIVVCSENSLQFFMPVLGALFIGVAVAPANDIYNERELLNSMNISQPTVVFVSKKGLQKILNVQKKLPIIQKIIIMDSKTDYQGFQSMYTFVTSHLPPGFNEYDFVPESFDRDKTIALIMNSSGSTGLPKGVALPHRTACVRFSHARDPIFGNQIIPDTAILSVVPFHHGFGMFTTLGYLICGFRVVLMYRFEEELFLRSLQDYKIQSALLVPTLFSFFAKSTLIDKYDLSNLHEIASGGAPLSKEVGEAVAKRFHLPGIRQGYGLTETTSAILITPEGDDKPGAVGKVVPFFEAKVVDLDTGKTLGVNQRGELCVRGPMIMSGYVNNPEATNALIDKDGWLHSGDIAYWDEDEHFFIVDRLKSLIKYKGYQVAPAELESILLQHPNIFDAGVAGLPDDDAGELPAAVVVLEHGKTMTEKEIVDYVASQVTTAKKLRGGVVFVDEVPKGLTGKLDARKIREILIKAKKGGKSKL
With `CCCC=C(CCC)[C@@H](NS(=O)(=O)c1ccc(-c2ccccc2)cc1)c1ccc(C(=O)OC)cc1`, the z-score is 1.67 (inactive). For the compound `COc1ccc([Si](C)(C)[C@@H]2[C@@H](CC(=O)N(CCO)Cc3ccccc3)O[C@]3(C(=O)N(Cc4cccc(N5CCC5=O)c4)c4ccccc43)[C@H]2C)cc1`, the z-score is 0.352 (inactive). As to `CCC1=C2CN(Cc3ccccc3Br)[C@@H]([C@@H](O)Cc3ccccc3)C2C=CCC1` (some centres not stated), the z-score was -0.852 (inactive). In the case of `CO[C@H]1COC(=O)[C@H](C)COC(=O)[C@H](Cc2ccccc2)NC(=O)CC=C[C@H]1C`, the z-score was -1.14 (inactive). Consider `Cc1ccc(S[C@]2(C(=O)NC3CC3)CC(=O)N(Cc3cc(C(F)(F)F)cc(C(F)(F)F)c3)[C@@H]2c2ccc(CO)cc2)cc1`, for which the z-score was 1.22 (inactive). Consider `CCCC[C@@H]1C[C@H]1[C@@H](NC(=O)c1cccs1)c1ccc(Cl)cc1`, for which the z-score was 0.191 (inactive). On to `COC(=O)C(CC#Cc1ccc2c(c1)[C@]1(C(=O)N2)[C@H](C(=O)N2CCCCCCC2)[C@H]2C(=O)O[C@H](c3ccccc3)[C@H](c3ccccc3)N2[C@@H]1c1ccc(O)cc1)C(=O)OC`, for which the z-score was -0.269 (inactive). In the case of `CC(C)N1CC=CC23O[C@@H]4/C=C\CCCOC(=O)C4[C@H]2C(=O)N(CCO)[C@@H]3C1=O` (some centres not stated), the z-score is -1.68 (inactive). Regarding `O=C1O[C@H](c2ccccc2)[C@H](c2ccccc2)N2[C@H]1[C@@H](C(=O)NC[C@H](O)c1ccccc1)[C@]1(C(=O)Nc3ccc(C#CC4=CCCCC4)cc31)[C@H]2c1ccc(OCCO)cc1`, the z-score is -1.4 (inactive). As for `Cc1ccc(S[C@]2(C(=O)NC(C)C)CC(=O)N(C3Cc4ccccc4C3)[C@@H]2c2ccc(CO)cc2)cc1`, the z-score was 0.187 (inactive). Regarding `Cc1ccc(S[C@]2(C(=O)NCCCN(C)C)CC(=O)N(Cc3ccccc3)[C@@H]2c2ccc(CO)cc2I)cc1`, the z-score was -0.0307 (inactive). On to `COc1ccc([C@H]2C[C@H]3C(Br)=C[C@]2(OC)C(=O)[C@]32CO2)cc1`, for which the z-score is 0.909 (inactive). In the case of `COC(=O)[C@H]1[C@@H]2COc3ccccc3[C@H]2N[C@H]1C(=O)OC`, the z-score is -1.37 (inactive).

As for `C=CC[C@]1(C(N)=O)N=C(c2ccc(OCCCO)cc2)O[C@H]1c1ccccc1CN=[N+]=[N-]`, the z-score is -1.47 (inactive). Regarding `CC(C)[Si](OCC[C@H]1O[C@]2(C(=O)N(Cc3ccccc3)c3ccccc32)[C@@H](C)[C@@H]1[Si](C)(C)O)(C(C)C)C(C)C`, the z-score is -0.183 (inactive).

For `CC(C)[Si](OCCCNS(=O)(=O)c1ccc(Br)cc1)(C(C)C)C(C)C`, the z-score is -1.22 (inactive). In the case of `C=CCOC(=O)[C@@H]1[C@H]2C(=O)O[C@H](c3ccccc3)[C@H](c3ccccc3)N2[C@H](c2ccc(OCCOC(=O)[C@H]3C[C@H]4C(=O)N[C@@H](CCCCNC(C)=O)C(=O)N4[C@H]3c3ccc(O)cc3)cc2)[C@@]12C(=O)Nc1ccc(I)cc12`, the z-score is -0.608 (inactive).

As to `C[C@]1(C(=O)NCCN2CCOCC2)c2ccccc2C(=O)N(Cc2ccccc2)[C@H]1c1ccc(CO)cc1`, the z-score is 1.47 (inactive).

Take `C=CCN(C(=O)C1N(c2ccc(CCO)cc2)C(=O)C2C(C(=O)O)C3C=CC21O3)C(C)(C)C` (configuration not stated): the z-score is -0.163 (inactive). Still for that read-out and setting: under `CCOC(=O)C[C@H]1[C@H](OC(=O)Cc2ccc3c(c2)OCO3)[C@@H](NC(=O)c2ccc3ccccc3c2)c2cc(OCCCO)ccc2N1C(=O)Cc1ccc(OC)cc1` stands -0.953 (inactive); under `COc1ccc([Si](C)(C)[C@H]2[C@H](CCO)O[C@@]3(C(=O)N(Cc4ccc(N5CCCCC5=O)cc4)c4ccccc43)[C@@H]2C)cc1`, -1.39 (inactive). On the same count and under the same terms, the value for `COc1cc(CO)cc(I)c1O[C@H]1C=C(C(=O)NCCO)C[C@@H](N(CC2CCCCC2)C(=O)c2cc3ccccc3oc2=O)[C@@H]1O` was -0.462 (inactive). On to `COC(=O)C1=CC(c2ccc(CO)cc2)=CC(C2CC2)N(Cc2sc3ccccc3c2Cl)C=C1C(=O)OC` (configuration not stated), for which the z-score is -1.55 (inactive).

For the compound `CSCC[C@@H]1NC(=O)CC=C[C@@H](C)COC(=O)[C@H](CCSC)NC(=O)CC=C[C@@H](C)COC1=O`, the z-score is -0.731 (inactive).

In the case of `COC(=O)[C@@]1(Cc2ccc(OC)cc2)[C@H]2c3cc(C(=O)N(C)C)n(CCc4ccc(OC)c(Br)c4)c3C[C@H]2CN1C(=O)c1ccccc1`, the z-score is 0.253 (inactive). As to `COCC(=C=CC[C@H](O)c1ccc(OCCO)cc1)C[C@H](O)c1ccccn1`, the z-score is -2.45 (inactive). Take `O=C(NCc1ccccc1)[C@@]1(Cc2ccccc2)COC(c2ccc(OCCCO)cc2)=N1`: the z-score was -0.603 (inactive). Regarding `CO[C@@H]1COC(=O)[C@H](C)NC(=O)CC=C[C@@H](C)[C@H](OC)COC(=O)[C@H](C)NC(=O)CC=C[C@H]1C`, the z-score is -1.57 (inactive). In the case of `CCCC=C(CCC)[C@@H](NS(=O)(=O)c1ccc(C(F)(F)F)cc1)c1ccc(-c2ccccc2)cc1`, the z-score was 2.63 (inactive). As for `CC(C)(C)OC(=O)CC[C@]1(C(=O)N2CCCCC2)N=C(c2ccc(OCCCO)cc2)O[C@H]1c1ccccc1`, the z-score is -2.85 (inactive). With `CC(=O)NCCCC[C@@H]1NC(=O)[C@@H]2C[C@H](C(=O)NCCCCCNC(=O)CS)[C@H](c3ccc(O)cc3)N2C1=O`, the z-score was -1.88 (inactive). Regarding `C=CCC(OC(C)=O)[C@@H]1[C@@H](N(Cc2ccc(-c3cccc(C(F)(F)F)c3)o2)C(=O)Cc2ccc(F)cc2)c2cc(OCCCO)ccc2N1C(=O)c1ccc(-c2ccccc2)cc1` (some centres not stated), the z-score is -0.306 (inactive). On the same count and under the same terms, the value for `CO[C@]12C=C(Br)[C@@H](C[C@@H]1c1ccccc1)[C@@]1(CO1)C2=O` was -0.876 (inactive). As for `COCCOC(=O)N1C(=O)[C@@]2(c3cc(C#CCC(C(=O)OC)C(=O)OC)ccc31)[C@H](c1ccccc1OCCO)N1[C@H](c3ccccc3)[C@H](c3ccccc3)OC(=O)[C@H]1[C@@H]2C(=O)N1CCCCCCC1`, the z-score was 0.406 (inactive). As to `CCOC(=O)C1=CC[C@@H](c2ccccc2)N(S(=O)(=O)c2ccc(C)cc2)[C@H]1C`, the z-score is 0.347 (inactive).

Regarding `O=C1c2ccccc2[C@](Cc2ccccc2I)(C(=O)NCC(F)(F)F)[C@H](c2ccc(CO)cc2)N1Cc1ccccc1C(F)(F)F`, the z-score was -0.956 (inactive).
